Data from PubChem BioAssay (EPA / NIEHS).
Inconclusive results are not listed. Calls of active or inactive are those of the source. How the source made its calls: active means hit-call score of the fitted dose curve at least 0.9, where 1 is the maximum; inconclusive means response in the unintended direction; inactive means score below 0.9.

These compounds were tested on Cytochrome P450 2C9 (Homo sapiens) (UniProt P11712) (assay: CLD_CYP2C9_24hr: CellzDirect (CLD) Gene Expression Assay for xenobiotic metabolism (CYP2C9) at 24 hours (AID 2283688)).
Experimental: CLD_24hr is a cell-based, multiplexed-readout assay that uses hepatocyte, a human liver primary cell, with measurements taken at 24 hours after chemical dosing in a 96-well plate.CLD_CYP2C9_24hr is one of 16 assay component(s) measured or calculated from the CLD_24hr assay. It is designed to make measurements of mRNA induction, a form of inducible reporter, as detected with chemiluminescence signals by Quantitative Nuclease Protection Assay (qNPA) technology.Data from the assay component CLD_CYP2C9_24hr was analyzed at the endpoint, CLD_CYP2C9_24hr, in the positive analysis fitting direction relative to DMSO as the negative control and baseline of activity. Using a type of inducible reporter, gain-of-signal activity can be used to understand changes in the reporter gene as they relate to the gene CYP2C9. Furthermore, this assay endpoint can be referred to as a primary readout. To generalize the intended target to other relatable targets, this assay endpoint is annotated to the cyp intended target family, where subfamily is xenobiotic metabolism.
Human hepatocyte cultures were treated daily for two consecutive days with fresh dosing solutions containing appropriate concentrations of the 320 ToxCast chemicals (chemical identities were blinded to CellzDirect and other ToxCast collaborators), vehicle control (0.2% DMSO), and positive control inducers as summarized in Table 1. Due to the large number of treatment groups and chemicals examined, the ToxCast chemicals were divided into two groups (spanning two independent cultures of hepatocytes from separate donor preparations (Hu778: ToxCast plates 1 and 2; Hu776: ToxCast plates 3 and 4). Each preparation of human hepatocyte cultures was treated with respective vehicle control, medium only control, set of six positive controls/reference chemicals for the five hepatic receptor pathways, and a subset of eight of the ToxCast chemicals (indoxacarb, pyrithiobac-sodium, norflurazon, cyhalofop-butyl, methomyl, thiram, acetochlor, and propiconazole). These replicate data, coupled with internal replicates designed within the blinded ToxCast chemical library, provided additional data to evaluate interindividual differences between hepatocyte preparations and their potential impact on chemical profiles.Cell morphology and integrity were evaluated using phase-contrast microscopy as an indicator of hepatocyte cell health (Tyson & Green, 1987). Cultures for each treatment group (i.e., media, vehicle [0.2% DMSO], positive control inducers [multiple concentrations], and the ToxCast chemicals [multiple concentrations]) were observed and cell morphology was assessed relative to vehicle control cultures at each harvest time point (0, 6, 24, or 48 h). […] Images were evaluated at the conclusion of the study to assess changes in cell integrity and account for the effects of chemical exposure on uncharacteristic changes in concentration-dependent gene expression profiles. The results from these determinations of apparent cytotoxicity were annotated (yes/no) alongside the corresponding qNPA data for reference.At the conclusion of each treatment period, hepatocyte cultures (96-well) were washed with 1 volume of HBSS, lysed by addition of 25 ul ArrayPlate lysis buffer (HTG, Tucson, AZ), and 70 ul/well of Denaturation Oil, denatured by incubation at 95C for 10 min, and frozen at approximately -70C until analysis by nuclease protection assay (qNPA) (Roberts et al., 2007). For qNPA analysis, cell lysates were thawed at 50C for approximately 30 min, qNPA probes were added, and samples were incubated at 95C for 10 min to begin the detection process by denaturing the target RNA, dissociating the duplexes and secondary structure hybridization. At the conclusion of the hybridization period, S1 nuclease reagent was added to each sample to digest all nonprotected nucleotides at 50C for 60-90 min. […]

SMILES	outcome
CS/C(C)=N/OC(=O)N(C)SN(C)C(=O)O/N=C(\C)SC	inactive
CCON=C(CC)C1=C(O)CC(c2c(C)cc(C)cc2C)CC1=O (centres undefined)	inactive
CCCCOC(=O)c1ccccc1C(=O)OCCCC	inactive
C=CC1(C)OC(=O)N(c2cc(Cl)cc(Cl)c2)C1=O (centres undefined)	inactive
COC(=O)c1ccccc1C(=O)OC	inactive
CO/C=C(/C(=O)OC)c1ccccc1Oc1cc(Oc2ccccc2C#N)ncn1	inactive
COC(=O)N(OC)c1ccccc1COc1ccn(-c2ccc(Cl)cc2)n1	inactive
O=C(O)COc1nc(Cl)c(Cl)cc1Cl	inactive
CC(Oc1ccc(Cl)cc1Cl)C(=O)O (centres undefined)	inactive
N#CC(CCc1ccc(Cl)cc1)(Cn1cncn1)c1ccccc1 (centres undefined)	inactive
CC1=C(C(=O)Nc2ccccc2)SCCO1	inactive
Cc1cc(Cl)ccc1OCC(=O)O	inactive
COP(N)(=O)SC (centres undefined)	inactive
COc1nc(NC(C)C)nc(NC(C)C)n1	inactive
COc1nc(C)nc(NC(=O)NS(=O)(=O)c2ccccc2CCC(F)(F)F)n1	inactive
CCOC(=O)C(Cl)Cc1cc(-n2nc(C)n(C(F)F)c2=O)c(F)cc1Cl (centres undefined)	inactive
CCNc1nc(Cl)nc(NCC)n1	inactive
COc1nc(C)nc(NC(=O)NS(=O)(=O)c2ccccc2Cl)n1	inactive
C#CCOS(=O)OC1CCCCC1Oc1ccc(C(C)(C)C)cc1 (centres undefined)	inactive
CCOC(=O)CC(SP(=S)(OC)OC)C(=O)OCC (centres undefined)	inactive
Oc1ccccc1-c1ccccc1	inactive
COP(=S)(OC)Oc1nc(Cl)c(Cl)cc1Cl	inactive
CCCCNC(=O)OCC#CI	inactive
C=CCC1=C(C)[C@@H](OC(=O)[C@@H]2[C@@H](C=C(C)C)C2(C)C)CC1=O	inactive
COC(=O)C(C)Oc1ccc(Oc2ccc(Cl)cc2Cl)cc1 (centres undefined)	inactive
CNC(=O)ON=CC(C)(C)SC	inactive
CCCCC(CC)COC(=O)c1ccccc1C(=O)OCC(CC)CCCC (centres undefined)	inactive
COc1ccc(C(c2ccc(OC)cc2)C(Cl)(Cl)Cl)cc1	inactive
CCCN(CCC)c1c([N+](=O)[O-])cc(S(N)(=O)=O)cc1[N+](=O)[O-]	inactive
